Biological target: Solute carrier family 2, facilitated glucose transporter member 1 (Homo sapiens) (UniProt P11166)
Experiment: ST_JUDE_LEISH: Cytotoxicity at 2uM final concentration against transgenic Leishmania Mexicana promastigotes LmGLUT1 that are glucose transport deficient and complemented with the human glucose transporter GLUT1. Activity is measured by DNA content using SYBR green in vitro
Format: functional

Sequence of Solute carrier family 2, facilitated glucose transporter member 1 (Homo sapiens) (P11166 whole entry): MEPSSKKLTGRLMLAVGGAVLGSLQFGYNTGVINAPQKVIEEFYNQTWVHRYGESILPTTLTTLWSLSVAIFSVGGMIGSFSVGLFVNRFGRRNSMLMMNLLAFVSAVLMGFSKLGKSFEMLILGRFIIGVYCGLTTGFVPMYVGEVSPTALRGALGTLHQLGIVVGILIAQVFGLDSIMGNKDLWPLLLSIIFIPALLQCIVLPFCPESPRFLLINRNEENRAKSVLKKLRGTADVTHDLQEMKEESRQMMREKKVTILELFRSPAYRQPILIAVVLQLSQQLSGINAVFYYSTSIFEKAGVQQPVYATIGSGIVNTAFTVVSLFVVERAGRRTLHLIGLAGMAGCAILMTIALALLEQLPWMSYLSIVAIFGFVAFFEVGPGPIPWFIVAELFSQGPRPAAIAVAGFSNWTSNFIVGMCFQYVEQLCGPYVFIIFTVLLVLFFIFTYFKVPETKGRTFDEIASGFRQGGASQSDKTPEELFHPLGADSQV

SMILES | inhibition [%]
O=C1OC2(CN1CC1CCN(Cc3ccc(O)c(Cl)c3)CC1)c1ccccc1-c1ccccc12 | 8.04
COc1ccc(C2c3ccccc3-c3nc(N)nc(N)c3C2C)cc1 (stereo not given) | 3.13
C#CC(C)(CO)N1CCCC1 (stereo not given) | 1.89
CC(Nc1ccc2c(c1)CCC2)C(=O)Nc1cc(C(F)(F)F)ccc1N1CCOCC1 (stereo not given) | 14.7
COc1ccc2c(CCNc3nc(SC)ncc3C(=O)NCCc3ccc(F)cc3)c[nH]c2c1 | 2.09
CC(C)(C)c1ccc(CN2CCC(NC(=O)c3ccc(-c4ccccc4F)s3)CC2)cc1 | 0.69
COc1cccc(C=Cc2nc(=O)c3ccccc3o2)c1OC | 4.18
OC(COc1ccccc1-c1nc2ccccc2o1)CN1CCCN(CCc2ccccc2)CC1 (stereo not given) | -0.28
N#Cc1c(N)nc(SCC(=O)Nc2cc(C(F)(F)F)ccc2Cl)c(C#N)c1-c1cccs1 | 1.06
CN(C)CCCNc1ccnc2cc(Cl)ccc12 | 1.15
CCOC(=O)[C@H](Cc1cccc2ccccc12)NC(=O)[C@H](CCC(=O)OC(C)(C)C)NC(=O)c1ccc(N(C)Cc2cnc3nc(N)nc(N)c3n2)cc1 | 3.47
CN(C)CCOc1cc(NC(=O)Nc2ccc(-c3ccncc3)c3ccccc23)ccc1I | 6.39
O=C(C=Cc1ccc(Cl)c(Cl)c1)NCCCCCN1CCC(CCNC(=O)C(c2ccccc2)c2ccccc2)CC1 | 3.47
CCCCCCCc1c(C)nc2c(OC)cccc2c1O | 5.31
COc1ccc2nccc([C@@H](O)CN3CCC(NC[C@H](Cc4ccccc4)NC(=O)OC(C)(C)C)CC3)c2c1 | 3.73
COc1cc(NC(=O)c2cc([N+](=O)[O-])ccc2NC(=O)CNC2CCCCC2C)cc(OC)c1 (stereo not given) | 7.57
O=C(NC1CCC(CCN2Cc3cccc(F)c3C2)CC1)c1cccc(-c2cccnc2)c1 (stereo not given) | 0.7
COc1ccc2nccc(NCC3(O)CCC(NCc4ccc5c(n4)NC(=O)CS5)CC3)c2n1 (stereo not given) | 4.33
CC(C)c1ccc2[nH]c(C(=O)NC3CCC(N4CCCc5ccc(C#N)cc5C4)CC3)cc2c1 (stereo not given) | 3.48
Cc1cc(N2CCCC2)nc(Nc2ccc(NC(=O)Nc3ccccc3)cc2)n1 | 2.65

SMILES | inhibition [%]
CC(C)(C)c1ccc(-c2nnc(N)nc2N)cc1 | 1.1
CCN1CCN(c2cc(C)c3cc(NC(=O)c4cccc(Cl)c4)ccc3n2)CC1 | 7.2
O=C(Nc1ccc(-c2ccc(-c3nc4ccccc4[nH]3)s2)cc1)c1ccncc1 | 12.7
O=C(c1cccc(-c2ccc(-c3nc4cc(C(F)(F)F)ccc4[nH]3)cc2)c1)N1CCCCC1CN1CCC(O)C1 (stereo not given) | 0.99
O=C(C=Cc1ccc(Cl)c(Cl)c1)NCCCCCN1CCC(CCNC(=O)c2sc3ccccc3c2Cl)CC1 | 11.5
C=CCn1c(=N)c(C(=O)NCc2ccc(F)cc2)cc2c(=O)n3cccc(C)c3nc21 | 3.56
O=C(N[C@@H](Cc1ccccc1)[C@H](O)CNC1CCc2ccccc2C1)c1cc(C2CCCC2)cc(N2CCCC2=O)c1 (stereo not given in full) | -3.59
CCCCn1c(Sc2ccc(C#N)c([N+](=O)[O-])c2)nnc1-c1cccc(Cl)c1 | 4.8
CCOC(=O)C(=CNc1ccc(Cc2cnc(N)nc2N)cc1CC)C(=O)OCC | 2.65
O=C(N[C@@H](Cc1ccccc1)C(=O)NC1CCCc2ccccc21)c1ccc(O)c(-c2cccc(C(F)(F)F)c2)c1 (stereo not given in full) | -3.38
O=c1cc(NCCCNCc2cn(S(=O)(=O)c3ccccc3)c3ccccc23)[nH]c2ccccc12 | -0.4
O=C(Nc1ccc(Cl)cc1)N[C@H]1CCN(CCCCCNC(=O)C2CC2c2ccc(Cl)c(Cl)c2)C1 (stereo not given in full) | 8.91
c1cncc(-c2cc(N3CCc4ccccc4C3)nc(-c3ccncc3)n2)c1 | 8.78
Cc1cc(=NN=Cc2cccc(Cl)c2)c2ccccc2[nH]1 | 5.11
N=C(N)Nc1ccc(OCCCCCOc2ccc(NC(=N)N)c(Cl)c2)cc1Cl | -0.79
CCc1c[nH]c2c(N3CCCCS3(=O)=O)cc(C(=O)N[C@@H](Cc3ccccc3)[C@H](O)CNCc3cccc(OC)c3)cc12 | 0.82
COc1ccc(C2CCN(CCCCNC(=O)c3ccc(NC(=O)c4ccc(Cl)cc4)cc3)CC2)cc1Cl | -0.02
O=C(Nc1ccccc1)N1CCC(CN2CCOC(c3ccccc3)(c3ccccc3)C2)CC1 | 7.91
COc1ccccc1N1CCN(CCCCN(C(=O)Nc2cccc(Cl)c2)C(=O)Nc2cccc(Cl)c2)CC1 | 10.6
Cc1cc(=O)c2cc(Oc3ccc(OC(F)(F)F)cc3)ccc2[nH]1 | -0.06

Biological target: Hexose transporter 1 (Plasmodium falciparum) (UniProt O97467)
Experiment: ST_JUDE_LEISH: Cytotoxicity at 2uM final concentration against transgenic Leishmania Mexicana promastigotes LmPfHT that are glucose transport deficient and complemented with the Plasmodium falciparum hexose transporter. Activity is measured by DNA content using SYBR green in vitro
Format: functional

SMILES | inhibition [%]
O=C1OC2(CN1CC1CCN(Cc3ccc(O)c(Cl)c3)CC1)c1ccccc1-c1ccccc12 | 6.3
COc1ccc(C2c3ccccc3-c3nc(N)nc(N)c3C2C)cc1 (stereo not given) | 3.19
C#CC(C)(CO)N1CCCC1 (stereo not given) | 4.77
CC(Nc1ccc2c(c1)CCC2)C(=O)Nc1cc(C(F)(F)F)ccc1N1CCOCC1 (stereo not given) | 16.9
COc1ccc2c(CCNc3nc(SC)ncc3C(=O)NCCc3ccc(F)cc3)c[nH]c2c1 | 0.58
CC(C)(C)c1ccc(CN2CCC(NC(=O)c3ccc(-c4ccccc4F)s3)CC2)cc1 | -2.65
COc1cccc(C=Cc2nc(=O)c3ccccc3o2)c1OC | 0.32
OC(COc1ccccc1-c1nc2ccccc2o1)CN1CCCN(CCc2ccccc2)CC1 (stereo not given) | -1.19
N#Cc1c(N)nc(SCC(=O)Nc2cc(C(F)(F)F)ccc2Cl)c(C#N)c1-c1cccs1 | 0.77
CN(C)CCCNc1ccnc2cc(Cl)ccc12 | 0.62
CCOC(=O)[C@H](Cc1cccc2ccccc12)NC(=O)[C@H](CCC(=O)OC(C)(C)C)NC(=O)c1ccc(N(C)Cc2cnc3nc(N)nc(N)c3n2)cc1 | 4.12
CN(C)CCOc1cc(NC(=O)Nc2ccc(-c3ccncc3)c3ccccc23)ccc1I | 8.78
O=C(C=Cc1ccc(Cl)c(Cl)c1)NCCCCCN1CCC(CCNC(=O)C(c2ccccc2)c2ccccc2)CC1 | 1.79
CCCCCCCc1c(C)nc2c(OC)cccc2c1O | 8.11
COc1ccc2nccc([C@@H](O)CN3CCC(NC[C@H](Cc4ccccc4)NC(=O)OC(C)(C)C)CC3)c2c1 | 2.02
COc1cc(NC(=O)c2cc([N+](=O)[O-])ccc2NC(=O)CNC2CCCCC2C)cc(OC)c1 (stereo not given) | 2.04
O=C(NC1CCC(CCN2Cc3cccc(F)c3C2)CC1)c1cccc(-c2cccnc2)c1 (stereo not given) | 1.22
COc1ccc2nccc(NCC3(O)CCC(NCc4ccc5c(n4)NC(=O)CS5)CC3)c2n1 (stereo not given) | 3.51
CC(C)c1ccc2[nH]c(C(=O)NC3CCC(N4CCCc5ccc(C#N)cc5C4)CC3)cc2c1 (stereo not given) | 0.9
Cc1cc(N2CCCC2)nc(Nc2ccc(NC(=O)Nc3ccccc3)cc2)n1 | 2.28

SMILES | inhibition [%]
CC(C)(C)c1ccc(-c2nnc(N)nc2N)cc1 | 0.43
CCN1CCN(c2cc(C)c3cc(NC(=O)c4cccc(Cl)c4)ccc3n2)CC1 | 9.24
O=C(Nc1ccc(-c2ccc(-c3nc4ccccc4[nH]3)s2)cc1)c1ccncc1 | 8.04
O=C(c1cccc(-c2ccc(-c3nc4cc(C(F)(F)F)ccc4[nH]3)cc2)c1)N1CCCCC1CN1CCC(O)C1 (stereo not given) | 1.44
O=C(C=Cc1ccc(Cl)c(Cl)c1)NCCCCCN1CCC(CCNC(=O)c2sc3ccccc3c2Cl)CC1 | 9.43
C=CCn1c(=N)c(C(=O)NCc2ccc(F)cc2)cc2c(=O)n3cccc(C)c3nc21 | 3.45
O=C(N[C@@H](Cc1ccccc1)[C@H](O)CNC1CCc2ccccc2C1)c1cc(C2CCCC2)cc(N2CCCC2=O)c1 (stereo not given in full) | 2.21
CCCCn1c(Sc2ccc(C#N)c([N+](=O)[O-])c2)nnc1-c1cccc(Cl)c1 | 6.03
CCOC(=O)C(=CNc1ccc(Cc2cnc(N)nc2N)cc1CC)C(=O)OCC | 2.16
O=C(N[C@@H](Cc1ccccc1)C(=O)NC1CCCc2ccccc21)c1ccc(O)c(-c2cccc(C(F)(F)F)c2)c1 (stereo not given in full) | -1.1
O=c1cc(NCCCNCc2cn(S(=O)(=O)c3ccccc3)c3ccccc23)[nH]c2ccccc12 | -0.55
O=C(Nc1ccc(Cl)cc1)N[C@H]1CCN(CCCCCNC(=O)C2CC2c2ccc(Cl)c(Cl)c2)C1 (stereo not given in full) | 6.32
c1cncc(-c2cc(N3CCc4ccccc4C3)nc(-c3ccncc3)n2)c1 | 7.89
Cc1cc(=NN=Cc2cccc(Cl)c2)c2ccccc2[nH]1 | 6.14
N=C(N)Nc1ccc(OCCCCCOc2ccc(NC(=N)N)c(Cl)c2)cc1Cl | -1.31
CCc1c[nH]c2c(N3CCCCS3(=O)=O)cc(C(=O)N[C@@H](Cc3ccccc3)[C@H](O)CNCc3cccc(OC)c3)cc12 | -0.07
COc1ccc(C2CCN(CCCCNC(=O)c3ccc(NC(=O)c4ccc(Cl)cc4)cc3)CC2)cc1Cl | 0.63
O=C(Nc1ccccc1)N1CCC(CN2CCOC(c3ccccc3)(c3ccccc3)C2)CC1 | 4.78
COc1ccccc1N1CCN(CCCCN(C(=O)Nc2cccc(Cl)c2)C(=O)Nc2cccc(Cl)c2)CC1 | 8.66
Cc1cc(=O)c2cc(Oc3ccc(OC(F)(F)F)cc3)ccc2[nH]1 | 0.96

— ChEMBL document CHEMBL3433997, “St. Jude Leishmania screening dataset” (2016)
